Data reported in PubChem BioAssay (NCI).
This is part of a sample that, as a whole, favours compounds with a hit. Of some 83,000 tested, about 20% had one in any assay.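 Cells were grown in 96-well plates and exposed to the test compound at a single concentration for 48 hours; results are reported as percent growth, with values below 10 considered active.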 Values without a mark were called inactive. The source made the active and inactive calls.

Tested on: MDA-MB-468 breast
Experiment: NCI-60 one-dose screen, 48 h (100 = growth as untreated, 0 = no growth, -100 = all killed)
Conditions: 10 µM unless noted

## C=CCc1cc(Cl)cc2c(OC(C)=O)c(C(C)=O)c(-c3ccccc3)nc12
  growth: 116%

## CCc1nc(N)nc(N)c1C#CC(C)c1cc(-c2ccnc(C)c2)c2oc(C)nc2c1 (stereo not given)
  growth: -20.6% (active)

## OC(c1ccccc1)C(NCc1ccccc1)c1ccccc1 (stereo not given)
  growth: 95.4%

## CC[C@H](Nc1ncnc2nc[nH]c12)c1nc2cccc(NCc3ccc(C(=O)NO)o3)c2c(=O)n1-c1ccccc1
  growth: 84.7%

## O=C(Cn1c2c(c3ccccc31)CCCC2)Nc1ccc(-c2nc3ccccc3s2)cc1
  growth: -19.5% (active)

## O=C1C(=O)c2ccccc2C(O)=C1CCCc1ccc(C2CCCCC2)cc1
  growth: 17.5%

## O=C(O)c1cccc2c1-c1ccccc1C2=O
  growth: 116%

## S=C1NC2(c3ccccc3)CCC(=S)N2c2ccccc21 (stereo not given)
  growth: 112%

## N#Cc1c(-c2ccc(Cl)cc2)c(C#N)c2c(C#N)c(N)nn2c1N
  growth: 80.1%

## CCOC(=O)c1c(NC(=O)c2ccc(C(F)(F)F)cc2)sc2c3c(ccc12)OCN(C)C3
  growth: -76.9% (active)

## COc1ccc(/C(=C/c2ccc3ccccc3c2)c2nn[nH]n2)cc1OC
  growth: 60.2%

## O=C(Nc1ccc(Cl)c(Cl)c1)Nc1ccc(Cl)c([N+](=O)[O-])c1
  growth: -19% (active)

## O=C(Cn1nncc1CN1C(=O)CSC1=O)Nc1ccc(F)cc1
  growth: 104%

## O=C(N/N=C/c1ccccc1O)c1ccncc1
  growth: 61%

## C[C@@H]1CC[C@@H]2[C@@H]1[C@H](OC(=O)/C=C/c1ccccc1)[C@]1(CCCOCCOCCOCCOC(=O)CCCC[C@@H]3SC[C@@H]4NC(=O)N[C@@H]43)C[C@@H](OC(=O)CO)[C@@]2(C)O1
  growth: 111%

## NC(=NCCCOc1ccc(Cl)cc1)Nc1ccc(Cl)cc1
  growth: -14.9% (active)

## C[n+]1c2ccccc2c(Nc2ccc(N3CCCCC3)cc2)c2[nH]c3ccccc3c21
  growth: -73.8% (active)

## COc1ccc(CC(C#N)c2ccc(Cl)cc2)cc1 (stereo not given)
  growth: 24%

## O=[N+]([O-])c1ccc(N=Nc2cc(S(=O)(=O)O)c3cccc(S(=O)(=O)O)c3c2O)cc1
  growth: 118%

## COc1ccc2nc3ccccc3c(NCc3ccc(Cl)cc3)c2c1
  growth: -30.6% (active)

## COc1ccc(-n2nc(C)c3c(Nc4ccc(NC(=O)Nc5cc(C(F)(F)F)ccc5F)cc4)ncnc32)cc1
  growth: 29.6%

## CCOc1ccc(NC2=C(Cl)C(=O)c3ccccc3C2=O)cc1
  growth: 64.9%

## COCC[C@H]1CCC/C=C/[C@@H]2C[C@H](O)C[C@H]2[C@H](O)/C=C/C(=O)O1
  growth: -50.7% (active)

## CCN1C[C@@H](C)n2c(c(O)c3c(=O)n(Cc4ccc(F)c(Cl)c4)nc(C(=O)NC)c32)C1=O
  growth: 45%

## COc1ccc(-c2nn(-c3cccc(NC(=O)c4cccc(C(F)(F)F)c4)c3)cc2-c2ccncc2)cc1Cl
  growth: 31.4%

## O=C1C(Cl)=C(Cl)C(Cl)(Cl)C(Cl)C1(Cl)Cl (stereo not given)
  growth: 115%

## O=C(O)Cc1ccc(Cl)cc1
  growth: 106%

## NS(=O)(=O)c1ccc(Nc2nc(SCC(=O)c3ccc(Cl)cc3)nc3ccccc23)cc1
  growth: 82.4%

## CCCCCCCCCCCCNC(=S)N/N=C/c1ccc(Cl)c(Cl)c1
  growth: 104%

## COc1cc(/C=C2\C(=O)Nc3ccccc32)ccc1OCc1ccc(Cl)cc1
  growth: 102%

## COc1cnc2c(c1)C(=O)c1c-2n(CCCNC(C)C)c(=O)c2cc(F)ccc12
  growth: -63.6% (active)

## C/C(O)=C(/C=N/C(=S)Nc1ccccc1)C(=O)Nc1ccccc1C
  growth: 99.7%

## COc1cc(Cl)ccc1C
  growth: 64.9%

## O=c1c(-c2nc3ccccc3[nH]2)cc2ccccc2n1Cc1cn(Cc2ccccc2Cl)nn1
  growth: 14.1%

## COc1cc2c(c(OC)c1)C1c3cc(OC)ccc3NC(=O)N1CC2 (stereo not given)
  growth: 70.1%

## O=C(Oc1ccc2c(c1)sc1nc(-c3ccccc3)[nH]c(=O)c12)C(F)(F)F
  growth: 37.9%

## CCOC(=O)c1c(N)c(C#N)cn1-c1cc(OC)c(OC)c(OC)c1
  growth: 103%

## N#Cc1c(N)nnn1Cc1cc(=O)oc2c1ccc1ccccc12
  growth: 106%

## c1cc2c(ccc3[nH]c(-c4ccc5[nH]ncc5c4)c4c(c32)CCCC4)n1
  growth: 76.7%

## COc1cc2oc(-c3ccc(O)cc3)cc(=O)c2c(O)c1-c1c(OC)cc(O)c2c(=O)cc(-c3ccc(O)cc3)oc12
  growth: 36.1%
